# Data as given in PubChem BioAssay (NCATS).
# Several values for one entry are separate records, joined by “and”; a condition that tells them apart may be missing. Equal entries are not always repeated. Records with an inconclusive call do not appear. A call without a number means that no potency is given here. Some compounds were tested as several samples or in several runs, with calls that do not always agree. Activity calls are given as the source filed them. Unless noted, the call rests on the fitted dose curve; in most records, active means well fitted curve in the direction sought with a large enough effect; inconclusive means small, poorly fitted or top-dose-only effect, or another doubt; inactive means no such curve, though single readings can be large; an effect the other way counts as inactive or inconclusive.
# Assays:
# [1] = target: Voltage-gated inwardly rectifying potassium channel KCNH2 (Homo sapiens) (UniProt Q12809); assay: qHTS Assay for Small Molecule Inhibitors of the Human hERG Channel Activity (AID 588834);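 further: lower thallium flux fluorescence means stronger hERG block; nearly all actives have a fitted effect of over 50% in size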; further: potency means the concentration at half of the fitted maximal effect
# Method in brief: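 Homogeneous FluxOR thallium flux assay using hERG-expressing U2OS cells (BacMam). Compound treatment about 10 minutes preceded stimulation; reduced fluorescence taken as channel block.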
# [2] = qHTS assay for small molecule antagonists of peroxisome proliferator-activated receptor delta signaling (AID 588535); settings: HEK293T PPARd-UAS-bla, beta-lactamase FRET ratio, 18 h; 460 nm channel;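 further: cells co-treated with a PPAR-delta agonist as stimulator during compound exposure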
# Method in brief: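 Titrations were run on PPAR-delta-UAS-bla HEK293T cells in charcoal/dextran-stripped serum, incubated 18 h at 37 C. CCF4 fluorescence (460/530 nm) after 2 h RT; Hill equation yields IC50 and maximal response.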
# [3] = target: Peroxisome proliferator-activated receptor gamma (Homo sapiens) (UniProt P37231); assay: qHTS assay for small molecule agonists of peroxisome proliferator-activated receptor gamma signaling (AID 588536; active means well fitted curve in the direction sought with a large enough effect in the signal ratio, with a control signal flat, not every such curve was filed as active; the % refers to the signal ratio)
# Method in brief: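 Using GeneBLAzer HEK293 cells, response was quantified by CCF4 fluorescence and normalized between basal DMSO (0%) and rosiglitazone 2 uM (100%); curves yielded half-maximal stimulation concentration and efficacy.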
# [4] = qHTS assay for small molecule agonists of retinoid X receptor alpha signaling (AID 588544; calls by dose curve; further: potency means the concentration at half of the fitted maximal effect); settings: HEK293T RXRa-UAS-bla, beta-lactamase reporter, 18 h; 530 nm emission
# [5] = target: Retinoic acid receptor RXR-alpha (Homo sapiens) (UniProt P19793); assay: as above
# [6] = target: Thyroid hormone receptor beta (Homo sapiens) (UniProt P10828); assay: qHTS assay for small molecule agonists of thyroid hormone receptor beta signaling (AID 588545; calls by dose curve)
# Method in brief: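 Beta-lactamase reporter activity under TR response element control is measured in HEK 293 cells after 18 hrs compound exposure. Signal is ratiometric CCF4 fluorescence, 460/530 nm.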
# [7] = qHTS assay for small molecule antagonists of retinoid X receptor alpha signaling (AID 588546; active means well fitted inhibition curve with a large enough effect in the signal ratio, with a control signal flat, not every such curve was filed as active; the % refers to the signal ratio; further: potency means the concentration at half of the fitted maximal effect;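 on max response: cells stimulated with 9-cis-retinoic acid as agonist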); settings: HEK293T RXRa-UAS-bla, beta-lactamase ratio, antagonist mode; measured here: W530 green channel, cytotoxicity proxy
# Method in brief: (§1)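 Beta-lactamase reporter inhibition, read as CCF4 fluorescence ratio (ex 405, em 460/530 nm) after 2 h at RT. HEK293T UAS-bla cells, 2500/well, were stimulated with 9-cis-RA at 500 or 100 nM final alongside test compound for 18 h at 37 C.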
# [8] = target: Retinoic acid receptor RXR-alpha (Homo sapiens) (UniProt P19793); assay: as above; settings: HEK293T RXRa-UAS-bla, beta-lactamase ratio, antagonist mode
# Method in brief: as §1
# [9] = target: Thyroid hormone receptor beta (Homo sapiens) (UniProt P10828); assay: qHTS assay for small molecule antagonists of thyroid hormone receptor beta signaling (AID 588547; active means well fitted inhibition curve with a large enough effect in the signal ratio, with a control signal flat, not every such curve was filed as active; the % refers to the signal ratio;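 further: cells stimulated with 0.4 nM T3 agonist during compound exposure; series mostly up to about 77 µM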); settings: TR-UAS-bla HEK293, beta-lactamase ratio, antagonist mode, 18 h
# Method in brief: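 Inhibition of T3-driven (0.4nM final) beta-lactamase reporter activity was measured over 0.59 nM to 92 uM compound after 18 h at 37 C. The cells were GripTite HEK293 TR-UAS-bla in charcoal/dextran-stripped serum, with CCF4 ratio read-out and IC50 from Hill fits.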
# [10] = target: Luciferin 4-monooxygenase (Photinus pyralis) (UniProt P08659); assay: Biochemical firefly luciferase enzyme assay for NPC (AID 624030);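 further: purified P. pyralis luciferase at 10 nM with luciferin and ATP substrate; series mostly up to about 59 µM; nearly all actives have a fitted effect of over 70% in size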
# Method in brief: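 Direct inhibition of firefly luciferase enzyme (10 nM final, 50 mM Tris Acetate) assessed by luminescence within 5 minutes. Percent activity scaled between DMSO and PTC124 positive control, with concentration-effect curves classified by fit quality and response.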
# [11] = S16 Schwann cell viability assay (CellTiter-Glo assay) (AID 624031);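 further: native untransfected S16 rat Schwann cells; cellular ATP luminescence as a viability measure; series mostly up to about 58 µM; nearly all actives have a fitted effect of over 70% in size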
# Method in brief: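 Parental S16 cells, 24 h compound, 37 °C. ATP-luminescence viability; DMSO = 0% activity, empty wells as reference; curves classified by fit quality and efficacy.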
# [12] = S16 Schwann cell PMP22 intronic element firefly luciferase assay (AID 624032); further: nearly all actives have a fitted effect of over 30% in size; further: potency means the concentration at half of the fitted maximal effect
# Method in brief: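 Luciferase reporter of PMP22 intronic-element expression in stably transfected S16 rat Schwann cells, read by ONE-Glo luminescence after 24 h compound exposure at 37 C. Activity scaled between DMSO (0%) and positive-control PTC124; concentration-effect curves quality-classified.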
# [13] = S16 Schwann cell PMP22 intronic element beta-lactamase assay (AID 624044; calls by dose curve; further: nearly all actives have a fitted effect of over 15% in size)
# Method in brief: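 Beta-lactamase reporter under a PMP22 intronic regulatory element in stable S16 rat Schwann cells; 24 h compound exposure. 460 nm blue signal normalized between DMSO (0%) and potassium clavulanate, with 535 nm FRET tracking viability; curves classed by r2 and response.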
# [14] = target: Peroxisome proliferator-activated receptor gamma (Homo sapiens) (UniProt P37231); assay: qHTS assay for small molecule antagonists of peroxisome proliferator-activated receptor gamma signaling (AID 588537; active means well fitted inhibition curve with a large enough effect in the signal ratio, with a control signal flat, not every such curve was filed as active; the % refers to the signal ratio; further: potency means the concentration at half of the fitted maximal effect)
# Method in brief: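 Antagonist-mode β-lactamase reporter screen run as a titration series. HEK293 PPARγ-UAS-bla cells are stimulated with rosiglitazone (50 nM final) for 16 h, then CCF4 is read at 460/530 nm. Data are scaled between DMSO and rosiglitazone and fitted to the Hill equation.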
# [15] = target: Vitamin D3 receptor (Homo sapiens) (UniProt P11473); assay: qHTS assay for small molecule antagonists of vitamin D receptor signaling (AID 588541; calls by dose curve;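 further: receptor activated by calcitriol during compound treatment; series mostly up to about 77 µM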)
# Method in brief: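 Antagonist-mode beta-lactamase reporter assay: HEK293T VDR-UAS-bla cells were exposed to titrated compound alongside 1-alpha,25-dihydroxyvitamin D3 at 3 nM final for 16 h. Values were normalized to the 50 nM agonist control and DMSO basal, with IC50 and efficacy from Hill equation fits.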
# [16] = target: Vitamin D3 receptor (Homo sapiens) (UniProt P11473); assay: qHTS assay for small molecule agonists of vitamin D receptor signaling (AID 588543; calls by dose curve)
# Method in brief: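 Measured: β-lactamase reporter activity (CCF4, 405 nm excitation, 460/530 nm emission) in HEK293T VDR-UAS-bla cells after 16 h compound exposure at 37 °C. Normalization against 50 nM 1α,25-dihydroxyvitamin D3 and DMSO; Hill-fit EC50.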
# [17] = qHTS for Inhibitors of the vitamin D receptor (VDR): Hit Validation using a Texas Red Assay (AID 602201)
# Method in brief: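 After a 2-hour room-temperature incubation, polarization of Texas-Red emission was read (Ex 595 nm/Em 615 nm). Final mix contained 7 nM Texas Red, 1.5 uM VDR-LBD and LG19078.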
# [18] = target: Glutaminase kidney isoform, mitochondrial (Homo sapiens) (UniProt O94925); assay: qHTS for Inhibitors of Glutaminase (GLS): LOPAC Validation (AID 624146);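 further: glutamate product detected by oxidase and peroxidase coupled Amplex red fluorescence gain; series mostly up to about 46 µM; nearly all actives have a fitted effect of over 60% in size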
# Method in brief: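 Glutamate formation by hKGA was monitored fluorometrically using coupled glutamate oxidase, HRP and Amplex Red. Substrate was added as 1 mM L-glutamine solution; incubation was 30 min at RT after an initial read.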
# [19] = qHTS of Trypanosoma Brucei Inhibitors: LOPAC Validation (AID 624147)
# Method in brief: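 Readout: single end-point luminescence (Kinase-Glo Plus, 10 min). Reaction conditions were TbPYK/substrate plus 130 uM ADP, 45 min at RT, pH 7.2 TEA buffer. No-enzyme wells served as controls, and data were normalized before concentration-response fitting.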
# [20] = target: Glucagon-like peptide 1 receptor (Homo sapiens) (UniProt P43220); assay: qHTS of GLP-1 Receptor Agonists: LOPAC Validation (AID 624148);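 further: luminescence from a luciferase reporter switched on by cAMP; higher luminescence signal means agonism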
# Method in brief: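 Agonism scored as increased luciferase luminescence driven by cAMP in HEK293 clones carrying GLP-1R. Cells settled 12 hours, received compound for 4-6 hr at 37 deg C, 5% CO2, and were read after 12 min detection reagent at RT.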
# Chain of Peroxisome proliferator-activated receptor gamma (Homo sapiens) (P37231 whole entry, looked up): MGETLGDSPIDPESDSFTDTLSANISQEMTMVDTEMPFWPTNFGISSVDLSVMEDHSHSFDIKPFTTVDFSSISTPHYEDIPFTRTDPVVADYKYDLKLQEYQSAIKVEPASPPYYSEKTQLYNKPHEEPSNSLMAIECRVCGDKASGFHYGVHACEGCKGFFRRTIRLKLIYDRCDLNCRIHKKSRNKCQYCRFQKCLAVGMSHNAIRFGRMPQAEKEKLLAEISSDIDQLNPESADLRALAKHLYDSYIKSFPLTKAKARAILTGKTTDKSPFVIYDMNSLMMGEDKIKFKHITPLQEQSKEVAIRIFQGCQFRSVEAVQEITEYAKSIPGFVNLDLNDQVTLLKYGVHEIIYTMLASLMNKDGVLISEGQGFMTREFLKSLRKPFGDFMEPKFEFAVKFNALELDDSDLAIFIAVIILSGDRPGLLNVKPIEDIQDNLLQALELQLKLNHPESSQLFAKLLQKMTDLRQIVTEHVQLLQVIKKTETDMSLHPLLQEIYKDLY
# Chain of Luciferin 4-monooxygenase (Photinus pyralis) (P08659 whole entry, looked up): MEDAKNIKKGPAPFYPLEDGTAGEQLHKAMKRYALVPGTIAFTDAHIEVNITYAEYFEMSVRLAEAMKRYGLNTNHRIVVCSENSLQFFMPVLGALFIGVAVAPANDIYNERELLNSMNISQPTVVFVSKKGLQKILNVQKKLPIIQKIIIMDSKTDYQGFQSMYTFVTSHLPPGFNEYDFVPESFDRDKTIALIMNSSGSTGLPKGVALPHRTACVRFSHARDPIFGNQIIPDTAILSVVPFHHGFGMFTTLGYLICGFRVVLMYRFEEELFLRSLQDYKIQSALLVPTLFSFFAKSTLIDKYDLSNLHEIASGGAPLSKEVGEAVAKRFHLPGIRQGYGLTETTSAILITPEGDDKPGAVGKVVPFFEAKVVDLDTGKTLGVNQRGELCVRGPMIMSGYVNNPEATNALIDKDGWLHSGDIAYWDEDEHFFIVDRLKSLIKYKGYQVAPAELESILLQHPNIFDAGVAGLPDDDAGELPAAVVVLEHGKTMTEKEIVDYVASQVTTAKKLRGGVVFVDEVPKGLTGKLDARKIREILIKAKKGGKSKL
# Chain of Vitamin D3 receptor (Homo sapiens) (P11473 whole entry, looked up): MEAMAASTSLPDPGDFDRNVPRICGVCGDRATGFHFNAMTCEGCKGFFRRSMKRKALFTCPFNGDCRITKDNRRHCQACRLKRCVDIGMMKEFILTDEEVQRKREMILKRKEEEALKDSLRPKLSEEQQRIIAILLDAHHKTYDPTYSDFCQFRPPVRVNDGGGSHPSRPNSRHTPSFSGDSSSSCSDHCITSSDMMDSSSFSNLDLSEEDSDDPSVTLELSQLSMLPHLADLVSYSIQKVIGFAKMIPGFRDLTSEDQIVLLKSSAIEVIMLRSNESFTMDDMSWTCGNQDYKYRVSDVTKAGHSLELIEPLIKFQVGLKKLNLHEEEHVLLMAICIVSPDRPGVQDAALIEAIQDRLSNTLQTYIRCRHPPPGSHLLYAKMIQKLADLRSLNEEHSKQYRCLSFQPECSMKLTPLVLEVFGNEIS
# Chain of Thyroid hormone receptor beta (Homo sapiens) (P10828 whole entry, looked up): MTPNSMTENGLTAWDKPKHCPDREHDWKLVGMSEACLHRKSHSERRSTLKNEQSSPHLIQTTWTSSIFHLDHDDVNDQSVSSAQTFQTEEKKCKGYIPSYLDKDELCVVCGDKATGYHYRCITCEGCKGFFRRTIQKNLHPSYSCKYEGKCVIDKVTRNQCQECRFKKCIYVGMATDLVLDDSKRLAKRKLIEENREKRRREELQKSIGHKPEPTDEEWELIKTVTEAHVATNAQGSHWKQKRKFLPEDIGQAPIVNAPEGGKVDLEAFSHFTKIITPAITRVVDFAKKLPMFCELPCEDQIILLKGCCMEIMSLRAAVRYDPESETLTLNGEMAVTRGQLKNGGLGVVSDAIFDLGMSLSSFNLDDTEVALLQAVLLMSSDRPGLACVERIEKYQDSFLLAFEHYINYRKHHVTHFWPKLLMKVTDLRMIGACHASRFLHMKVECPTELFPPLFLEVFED
# Chain of Retinoic acid receptor RXR-alpha (Homo sapiens) (P19793 whole entry, looked up): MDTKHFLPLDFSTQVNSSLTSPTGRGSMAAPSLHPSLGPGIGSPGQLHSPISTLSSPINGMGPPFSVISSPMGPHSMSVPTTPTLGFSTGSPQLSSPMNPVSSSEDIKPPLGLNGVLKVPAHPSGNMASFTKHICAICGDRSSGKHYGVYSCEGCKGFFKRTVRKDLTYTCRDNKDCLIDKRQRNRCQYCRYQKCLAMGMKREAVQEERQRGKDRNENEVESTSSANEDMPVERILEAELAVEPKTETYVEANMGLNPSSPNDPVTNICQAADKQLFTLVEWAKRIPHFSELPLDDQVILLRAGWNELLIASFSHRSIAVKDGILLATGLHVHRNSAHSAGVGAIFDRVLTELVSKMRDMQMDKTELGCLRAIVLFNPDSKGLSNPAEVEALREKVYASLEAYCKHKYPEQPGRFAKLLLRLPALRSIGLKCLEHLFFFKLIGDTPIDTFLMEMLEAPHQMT
# Chain of Voltage-gated inwardly rectifying potassium channel KCNH2 (Homo sapiens) (Q12809 whole entry, looked up): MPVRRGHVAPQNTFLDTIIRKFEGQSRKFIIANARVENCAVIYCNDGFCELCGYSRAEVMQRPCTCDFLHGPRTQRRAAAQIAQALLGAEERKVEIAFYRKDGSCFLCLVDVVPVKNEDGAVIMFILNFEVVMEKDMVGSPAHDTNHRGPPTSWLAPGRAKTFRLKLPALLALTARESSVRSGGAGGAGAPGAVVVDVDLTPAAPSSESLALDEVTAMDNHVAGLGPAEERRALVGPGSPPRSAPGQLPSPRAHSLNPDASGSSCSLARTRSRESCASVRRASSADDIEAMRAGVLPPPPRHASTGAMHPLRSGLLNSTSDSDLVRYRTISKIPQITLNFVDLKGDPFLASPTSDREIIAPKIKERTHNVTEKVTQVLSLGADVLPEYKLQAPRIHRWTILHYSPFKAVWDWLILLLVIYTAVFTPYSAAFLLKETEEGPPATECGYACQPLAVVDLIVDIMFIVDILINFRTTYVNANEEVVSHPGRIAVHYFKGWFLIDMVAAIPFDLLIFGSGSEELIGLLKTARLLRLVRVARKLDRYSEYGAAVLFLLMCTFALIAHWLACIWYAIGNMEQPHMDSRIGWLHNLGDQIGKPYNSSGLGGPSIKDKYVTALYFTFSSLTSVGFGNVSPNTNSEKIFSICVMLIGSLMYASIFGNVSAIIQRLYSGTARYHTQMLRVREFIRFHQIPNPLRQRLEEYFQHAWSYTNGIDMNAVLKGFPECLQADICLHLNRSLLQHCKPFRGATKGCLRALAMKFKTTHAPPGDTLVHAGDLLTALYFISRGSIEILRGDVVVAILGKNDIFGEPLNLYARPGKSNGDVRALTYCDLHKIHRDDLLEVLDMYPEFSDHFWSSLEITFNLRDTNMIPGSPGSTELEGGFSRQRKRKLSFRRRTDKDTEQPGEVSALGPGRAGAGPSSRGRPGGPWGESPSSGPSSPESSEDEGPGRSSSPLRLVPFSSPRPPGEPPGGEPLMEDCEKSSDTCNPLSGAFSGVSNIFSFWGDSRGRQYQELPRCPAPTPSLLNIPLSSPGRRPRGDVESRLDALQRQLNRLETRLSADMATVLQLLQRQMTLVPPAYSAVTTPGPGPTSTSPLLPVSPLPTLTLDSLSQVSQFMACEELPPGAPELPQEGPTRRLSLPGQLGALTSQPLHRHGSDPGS
# Chain of Glucagon-like peptide 1 receptor (Homo sapiens) (P43220 whole entry, looked up): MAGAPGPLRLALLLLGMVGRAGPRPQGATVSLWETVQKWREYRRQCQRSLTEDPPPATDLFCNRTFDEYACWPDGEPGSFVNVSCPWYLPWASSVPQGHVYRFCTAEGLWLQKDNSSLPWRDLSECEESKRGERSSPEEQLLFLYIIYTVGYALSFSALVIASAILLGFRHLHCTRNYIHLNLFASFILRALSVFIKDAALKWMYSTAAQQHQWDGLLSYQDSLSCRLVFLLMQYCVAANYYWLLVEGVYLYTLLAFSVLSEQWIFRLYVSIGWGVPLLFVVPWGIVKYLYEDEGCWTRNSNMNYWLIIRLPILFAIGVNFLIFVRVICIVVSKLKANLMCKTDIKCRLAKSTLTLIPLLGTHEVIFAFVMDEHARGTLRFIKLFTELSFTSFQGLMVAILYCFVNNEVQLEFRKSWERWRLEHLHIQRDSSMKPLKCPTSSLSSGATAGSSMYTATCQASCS
# Chain of Glutaminase kidney isoform, mitochondrial (Homo sapiens) (O94925 whole entry, looked up, canonical isoform): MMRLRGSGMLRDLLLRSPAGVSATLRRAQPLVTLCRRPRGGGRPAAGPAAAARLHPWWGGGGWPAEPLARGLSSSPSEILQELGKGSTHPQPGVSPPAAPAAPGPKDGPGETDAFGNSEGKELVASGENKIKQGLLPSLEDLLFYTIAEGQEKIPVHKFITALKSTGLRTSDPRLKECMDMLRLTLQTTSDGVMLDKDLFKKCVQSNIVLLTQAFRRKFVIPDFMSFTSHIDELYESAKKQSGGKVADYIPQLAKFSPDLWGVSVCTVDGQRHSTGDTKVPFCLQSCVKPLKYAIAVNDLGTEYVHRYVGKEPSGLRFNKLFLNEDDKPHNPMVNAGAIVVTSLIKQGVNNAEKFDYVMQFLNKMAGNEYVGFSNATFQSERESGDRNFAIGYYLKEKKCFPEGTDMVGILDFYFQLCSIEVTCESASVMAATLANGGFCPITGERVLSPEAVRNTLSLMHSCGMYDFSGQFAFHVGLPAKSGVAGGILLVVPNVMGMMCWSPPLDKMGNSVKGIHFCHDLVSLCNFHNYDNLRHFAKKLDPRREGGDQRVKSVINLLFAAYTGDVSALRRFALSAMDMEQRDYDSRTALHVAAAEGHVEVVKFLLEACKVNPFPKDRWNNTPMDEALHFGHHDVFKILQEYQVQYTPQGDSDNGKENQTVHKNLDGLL
smiles,measurement,setting,value
O=c1oc2ccccc2c(O)c1C(CC(O)c1ccc(-c2ccc(Br)cc2)cc1)c1ccccc1 (stereo not drawn),Potency,[1],inactive
Cc1ccc2c(c1)C1CN(C)CCC1N2 (stereo not drawn),Potency,[1],inactive
Oc1ccc(Cl)cc1Cc1ccccc1,max response,[2],28.1% and 8.37%
same,outcome,[3],inactive
same,max response,[4],-11.5% and -1.88%
same,Potency,[5],35.5 µM (active) and 39.8 µM (active)
same,outcome,[6],inactive
same,max response,[7],-5.58%
same,max response,[8],-16.2% (inactive)
same,activity change % (negative = inhibition),[9],-6.58% (inactive) and 9.11% (inactive)
same,Potency,[1],inactive and 44.7 µM (active)
same,Potency,[10],inactive
same,Potency,[11],inactive
same,Potency,[12],inactive
same,Potency,[13],inactive
Oc1cccc2cccnc12,max response,[2],-10.4% and -24.8%
same,outcome,[3],inactive
same,Potency,[14],inactive
same,outcome,[15],inactive
same,outcome,[16],inactive
same,outcome,[6],inactive
same,max response,[7],12%
same,max response,[8],-19.8% (inactive)
same,activity change % (negative = inhibition),[9],-18.8% (inactive) and -22.1% (inactive)
same,Potency,[1],inactive
same,Potency,[10],inactive
same,Potency,[12],inactive
C#CCN(C)[C@H](C)Cc1ccccc1,Potency,[1],inactive
Cc1cc(SCc2sc(-c3ccc(C(F)(F)F)c(F)c3)nc2C)ccc1OCC(=O)O,max response,[7],25.2%
same,max response,[8],-3.24% (inactive)
same,outcome,[17],inactive
Oc1ccccc1-c1ccccc1,max response,[2],-47.4% and 9.69% and -13.4%
same,outcome,[3],inactive
same,Potency,[14],39.8 µM (active) and inactive
same,outcome,[15],inactive
same,outcome,[16],inactive
same,max response,[4],9.97% and -12.1% and -6.9%
same,outcome,[6],inactive
same,max response,[7],-4.16% and -11.3% and -6.05%
same,max response,[8],10.1% (inactive) and -5.66% (inactive) and 6.56% (inactive)
same,activity change % (negative = inhibition),[9],19.4% (inactive) and 13.4% (inactive)
same,Potency,[1],inactive
same,Potency,[11],inactive
same,Potency,[12],inactive
CCOP(=S)(OCC)Oc1cc(C)nc(C(C)C)n1,max response,[2],-10.2% and 44.9%
same,outcome,[3],inactive
same,Potency,[14],inactive
same,max response,[4],-5.09% and -15.6%
same,Potency,[5],inactive
same,outcome,[6],inactive
same,max response,[7],-12.3% and -5.87%
same,max response,[8],-2.21% (inactive) and -10% (inactive)
same,activity change % (negative = inhibition),[9],-8.33% (inactive) and 8.71% (inactive)
same,Potency,[1],inactive
same,Potency,[11],inactive
same,Potency,[12],inactive
same,Potency,[13],inactive
Oc1cc(Cl)ccc1Oc1ccc(Cl)cc1Cl,max response,[2],38.5%
same,outcome,[3],inactive
same,Potency,[14],inactive
same,outcome,[15],inactive
same,outcome,[16],inactive
same,outcome,[6],inactive
same,max response,[7],-6.33%
same,Potency,[8],44.7 µM (active)
same,Potency,[1],inactive
same,Potency,[10],inactive
same,Potency,[11],inactive
same,Potency,[12],inactive
same,Potency,[13],inactive
NCC(O)c1ccc(O)cc1 (stereo not drawn),outcome,[3],inactive
same,outcome,[15],inactive
same,outcome,[16],inactive
same,max response,[4],14.7%
same,Potency,[5],inactive
same,max response,[7],5.99%
same,max response,[8],1.76% (inactive)
same,Potency,[1],inactive
same,Potency,[11],inactive
same,Potency,[12],16.1 µM (active)
same,Potency,[18],inactive
same,outcome,[19],inactive
same,outcome,[20],inactive
